DT40 TDP1 CPT = growth inhibition of DT40 Tdp1-/-;hTDP1 cells with camptothecin (screen for TDP1 inhibitors); chicken DT40 Tdp1-/-;hTDP1 cells + 20 nM CPT, ATP luminescence, 48 h; Potency, µM (doses to about 46.2 µM), for the others: at the highest dose activity change, negative = growth inhibition, actives largely listed as inhibitors; 420,000 tested, 12% active; AID 686979; also: nearly all actives have a fitted effect of over 55% in size
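Chicken DT40 Tdp1-/- cells complemented with human TDP1, 400 cells/well, exposed to compounds plus 20 nM camptothecin for at least 48 h at 37 C; viability read as ATP content by CellTiter-Glo luminescence.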
DT40 TDP1 no CPT = qHTS for Inhibitors of human tyrosyl-DNA phosphodiesterase 1 (TDP1): qHTS in cells in absence of CPT. Potency, µM (doses to about 46.2 µM), inactives show top-dose activity change, negative = growth inhibition, usual class: inhibitors. AID 686978, 2013. DT40 Tdp1-/- hTDP1 cells, no CPT, ATP luminescence, 48 h. 420,000 tested, 15% active; also: nearly all actives have a fitted effect of over 55% in size
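Growth of hTDP1-complemented DT40 Tdp1-knockout cells is measured by ATP luminescence after at least 48 hr compound exposure at 37 °C, with DMSO substituting for the 20 nM CPT used in the parallel screen.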
KB-3-1 tox = KB-3-1 parental cell cytotoxicity | Potency, µM (highest dose often 46.1 µM), actives largely listed as cytotoxic | KB-3-1 viability, CellTiter-Glo ATP luminescence, 72 h | AID 1347075 | 400,000 tested, 1.4% active; also: nearly all actives have a fitted effect of over 60% in size
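KB-3-1 cells, DMEM (no phenol red) + 10% FBS; compound by pin transfer, 72 h, 37 °C. Readout: CellTiter-Glo luminescence after 10 min. Data normalized, curve-fitted.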
HT1080 IDH1KD tx = HT-1080 IDH1 knockdown cell toxicity (counter line). 360,000 tested, 2% active. HT-1080 IDH1 knockdown viability, ATP luminescence, 48 h. Potency, µM (top dose mostly 46.1 µM), inactives show at the highest dose activity, negative = toxicity, actives largely listed as cytotoxic;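 also: 0% = DMSO wells and -100% = cell-free medium wells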
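Viability of IDH1-knockdown HT-1080 fibrosarcoma cells was assessed by CellTiter-Glo after 48 h at 37 °C with titrated compound; concentration-effect curves were classified by fit quality and response size.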
HT1080-NT tox = kills 2HG-producing HT-1080-NT fibrosarcoma cells. Potency, µM (doses to about 46.1 µM), for the others: at the top dose activity, negative = less viability, most hits filed as cytotoxic. 360,000 tested, 1.6% active. HT-1080-NT fibrosarcoma viability, CellTiter-Glo ATP luminescence, 48 h. AID 686970;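 also: NT is the 2HG producing partner of a matched IDH1 knockdown line; 0% = DMSO-treated cells and -100% = media-only wells without cells; nearly all actives have a fitted effect of over 55% in size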
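HT-1080-NT; 750 cells/well; 5% FBS RPMI; 48 h compound, 37 degrees C; CellTiter-Glo luminescence; curve fitting and curve-class assignment.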
KB-V1 MDR tox = kills drug-selected multidrug resistant KB-V1 cells. KB-V1 MDR cells viability, CellTiter-Glo, 72 h. Potency, µM (highest dose often 46.1 µM), actives largely listed as cytotoxic. 400,000 tested, 3.4% active; also: nearly all actives have a fitted effect of over 60% in size
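Luminescent ATP read-out (CellTiter-Glo, 10 min) measures survival of drug-selected KB-V1 MDR cells after 72 h, 37 degrees C compound exposure. Medium: phenol-red-free DMEM, 10% FBS. Values from fitted concentration-response curves.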
The depositor's hits bear a star; i = inactive; ? = inconclusive; nt = no result shown; [ ] = dose if it differs, or a comment. A selection: hits, their analogues and other compounds. The true share with any hit is near 19%. Calls follow the shape of the dose curve; as a rule, active = well fitted curve in the direction sought with a large enough effect; inconclusive = small, poorly fitted or top-dose-only effect, or another doubt; inactive = no such curve, though single readings can be large; an effect the other way counts as inactive or inconclusive. Unless noted, % is scaled to controls: 0 for no effect and ±100 for the full control effect; potency is read from the fitted curve at half-maximal effect.

SMILES	DT40 TDP1 CPT	DT40 TDP1 no CPT	KB-3-1 tox	HT1080 IDH1KD tx	HT1080-NT tox	KB-V1 MDR tox
COc1ccc(O)c(CN2CCC3(CCC(CNC(=O)C4CCCO4)O3)CC2)c1 (configuration not stated)	-0.2%[9.04 µM]	-1.0%	nt	nt	nt	nt
CC(C)(C)c1ccc(C(O)c2ncc(-c3ccc4ccccc4c3)[nH]2)cc1 (configuration not stated)	?	18.4µM*	i	?	?	i
Cc1cnc(NC(=O)C2COc3ccccc3O2)s1 (configuration not stated)	20.6µM*	?	i	-2.7%	-5.7%	i
C[C@H]1CN([C@@H](C)CO)S(=O)(=O)c2ccc(Br)cc2O[C@@H]1CN(C)Cc1ccccc1	?	20.6µM*	i	-9.9%	-19.1%	?
CC(=O)Oc1ccc2ccccc2c1C(NC(=O)Cc1ccccc1)c1ccc(Cl)cc1 (configuration not stated)	?	20.6µM*	?	18.4µM*	?	?
COC(=O)c1sc2ncccc2c1OCc1ccccc1Cl	-20.7%	?	i	0.9%	18.8%	i
N#Cc1ccccc1NC(=O)CSc1ccc([N+](=O)[O-])cn1	?	-19.5%	i	5.7%	0.0%	i
CN(C)Cc1cc2ccccc2c2c1COC2	-6.9%	?	i	-6.4%	-1.2%	i
Cn1c(SCC(=O)Nc2nccs2)nnc1-c1ccccn1	-13.8%	11.1%	i	14.3%	?	i
O=C(NCc1ccco1)c1ccc2c(c1)N(Cc1ccccc1F)C(=O)c1ccccc1S2=O (configuration not stated)	-19.1%	?	i	nt	nt	i
COC(=O)c1ccc(OCC(=O)Nc2nn(-c3ccccc3)nc2C(N)=O)cc1	?	4.5%	i	-10.0%	?	i
C=CCc1cccc(CNc2nc3ccccc3n2C(C)C)c1O	?	?	i	11.2µM*	?	?
COc1ccc(CNC(=O)CSc2ncc(S(=O)(=O)c3ccc(C)c(Cl)c3)c(=O)[nH]2)cc1	nt	nt	i	nt	nt	i
COc1ccc(NC(=O)c2oc3ccccc3c2NC(=O)c2ccco2)cc1	?	18.4µM*	i	?	4.1%	?
CCc1ccc(-n2c(=O)c3sc4ccccc4c3n(CC(=O)N(CC)Cc3ccccc3)c2=O)cc1	18.4µM*	18.4µM*	i	nt	nt	i
CC(=O)c1cc(C#N)c(SCc2ccc(F)cc2)nc1C	5.6%	-2.5%	i	1.2%	2.8%	i
O=C(COC(=O)CN1C(=O)NC2(CCCC2)C1=O)Nc1c(Cl)cccc1C(F)(F)F	0.8%	14.1%	i	11.6%	14.5%	i
CCOc1ccc(-c2cc(N)n(S(=O)(=O)c3ccc(OC)cc3)n2)cc1	?	?	i	-8.1%	-5.7%	i
O=C(CSc1cn(CC(=O)N2CCCC2)c2ccccc12)Nc1cc(C(F)(F)F)ccc1Cl	18.4µM*	?	nt	nt	nt	nt
C(=N\Nc1cc(N2CCCCC2)ncn1)/c1ccco1	-10.9%	-27.6%	i	8.3%	-1.2%	i
O=C(Nc1ccc(S(=O)(=O)N2CCCCC2)cc1)c1ccc(Cl)nc1	18.4µM*	6.51µM*	i	-6.7%	-5.9%	i

Screening results from PubChem.
